“And” between values parts separate entries of the source, which are not always exact repeats. Equal values may be shown once. Out of some 16,000 compounds screened, about 5,700 (36%) were called active. Another 24% or so got no clear call; they are omitted. Calls come from the whole dose curve; as a rule, active = well fitted curve in the direction sought with a large enough effect; inconclusive = small, poorly fitted or top-dose-only effect, or effect the other way; inactive = no such curve, though single readings can be large or run the other way. Some of the results follow.
Target: Cytochrome P450 1A2 (Homo sapiens) (UniProt P05177)
Sequence (P05177 whole entry, looked up): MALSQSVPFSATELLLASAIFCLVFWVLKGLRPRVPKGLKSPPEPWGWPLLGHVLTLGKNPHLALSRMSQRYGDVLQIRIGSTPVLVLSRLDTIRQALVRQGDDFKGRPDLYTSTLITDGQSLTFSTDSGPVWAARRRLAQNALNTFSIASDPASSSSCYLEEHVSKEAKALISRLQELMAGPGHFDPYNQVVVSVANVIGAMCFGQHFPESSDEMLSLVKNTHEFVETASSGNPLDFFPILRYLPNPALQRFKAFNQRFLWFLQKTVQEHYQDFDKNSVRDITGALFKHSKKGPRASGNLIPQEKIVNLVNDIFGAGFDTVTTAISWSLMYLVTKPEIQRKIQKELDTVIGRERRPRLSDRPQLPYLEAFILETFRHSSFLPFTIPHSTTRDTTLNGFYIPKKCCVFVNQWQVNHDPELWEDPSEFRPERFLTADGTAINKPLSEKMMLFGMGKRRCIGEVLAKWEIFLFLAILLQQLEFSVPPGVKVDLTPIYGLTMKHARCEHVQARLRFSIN
Experiment: Cytochrome panel assay with activity outcomes
Settings: recombinant CYP, pro-luciferin dealkylation, luminescence, p450-cyp1a2; series mostly up to 57.1 µM
% is set by controls: 0 for no effect and ±100 for the full control effect.

AC50, active:
CCCNC(=S)Nc1ccc(Br)cc1 7.08 µM
Cc1ccc(CSc2nnc([C@@H]3CCCN3)o2)cc1 15.8 µM
COc1ccccc1CNc1nc(-c2cccc(C#N)c2)nc2ccccc12 1.26 µM
Cc1cccc(N(C)C(=S)Oc2ccc3ccccc3c2)c1 2.51 µM
Cc1ccc(NC(=S)Nc2nc(CC(=O)Nc3ccccc3)cs2)cc1 2.24 µM
O=c1onc2n1-c1cc(Br)ccc1OC2 0.794 µM
CN(C)CCCN1c2ccccc2Sc2ccc(C(F)(F)F)cc21 1.58 µM and 794 nM
CN1CCN(c2ncncc2-c2ccc(N(C)C)cc2)CC1 12.6 µM
CN(C)CCCNC(=O)c1cc2c3ccccc3n(C)c2s1 14.1 µM
CCCC[P+](CCCC)(CCCC)Cc1ccc(NC(=O)[C@@H](Cc2ccc3ccccc3c2)NC(=NC2CCCCC2)NC2CCCCC2)cc1 31.6 µM
O=C(COC(=O)c1cccnc1)c1ccc(Cl)c(Cl)c1 0.891 µM
O=C(Nc1ccccc1)N1CCCC(c2nc(-c3ccc(F)cc3)no2)C1 (configuration not stated) 25.1 µM
COCCn1c(=O)c(-c2ccc(Cl)cc2)nc2cnc(OC)nc21 0.398 µM
O=C(Oc1ccccc1)N1CCC2(CCCN(c3ccccn3)C2)CC1 20 µM
N#Cc1cccc(-c2nc3cnc(N4CCNCC4)nc3n(C3CC3)c2=O)c1 5.01 µM
C/C(=N\Nc1nnc(-c2ccccc2)c(-c2ccccc2)n1)c1cccc([N+](=O)[O-])c1 3.55 µM
FC(F)(F)c1cccc(-c2nc3nc(Cl)c(Cl)nc3[nH]2)c1 0.398 µM

AC50, inactive:
CCNC(=O)CC1C(=O)N(c2ccc(F)cc2)C(=O)N1CCc1ccc(OC)cc1 (configuration not stated)
Cc1sc(NC(=O)c2ccc(OCC(C)C)cc2)c(C(N)=O)c1-c1ccc(Cl)cc1Cl
Cc1nn(C)c(C)c1CNC(=O)c1cnn2c1NC(c1ccccc1)CC2C(F)(F)F (configuration not stated)
COC(=O)N1CCC2(CC1)CN(C(=O)Nc1cccc(F)c1)C2
COc1cc(=O)n2c(n1)SCCC2
CCn1c(=O)c2c(nc3n2CCS3)n(C)c1=O
COc1ccc(-n2c(-c3cnccn3)n[nH]c2=S)cc1
COC(=O)[C@@]1(Cc2ccccc2)[C@H]2c3cc(C(=O)N4CCCC4)n(Cc4ccc(S(C)(=O)=O)cc4)c3C[C@H]2CN1C(=O)c1ccccc1
COc1ccc(CCn2c(C)cc(C(=O)CSc3nc(N)cc(=O)[nH]3)c2C)cc1
COc1ccc(S(=O)(=O)NCCC(=O)NC(C)c2ccccc2)cc1 (configuration not stated)
O=C(c1cc(C(F)(F)F)cc(C(F)(F)F)c1)N1CCC2(CC1)CN(c1ccncc1)C2
Cc1ccc(S(=O)(=O)c2cc(C#N)c(=O)[nH]c2N)cc1
O=S(=O)(c1ccccc1)N1CCC[C@@]2(CCN(c3ccncc3)C2)C1
Cc1cccc(NC(=O)c2cc(N3C(=O)CCC3=O)ccc2Cl)n1
CCOC(=O)c1c(C)nc2sc3c(=O)n(-c4ccc(C(C)=O)cc4)nnc3c2c1-c1ccc(Cl)cc1
O=C(c1cnccn1)N1CCC2(CC1)CN(Cc1cc(C(F)(F)F)cc(C(F)(F)F)c1)C2
O=C(O)CCC(=O)N1CCC[C@H]1C(=O)O
CC(C)NC(=O)N1CCC2(CC1)CCN(C(=O)c1ccncc1)CC2
C=C(NC(=O)C(=C)NC(=O)c1csc(C2=N[C@@H]3c4csc(n4)[C@@H]4NC(=O)c5csc(n5)[C@@H]([C@](C)(O)[C@H](C)O)NC(=O)[C@@H]5CSC(=N5)/C(=C/C)NC(=O)[C@@H]([C@H](C)O)NC(=O)c5csc(n5)[C@]3(CC2)NC(=O)[C@@H](C)NC(=O)C(=C)NC(=O)[C@@H](C)NC(=O)[C@@H]([C@@H](C)CC)N[C@H]2C=Cc3c([C@H](C)O)cc(nc3[C@@H]2O)C(=O)O[C@H]4C)n1)C(N)=O
COc1cc2nc(N3CCN(C(=O)OCc4ccccc4)[C@H](C(=O)NC(C)(C)C)C3)nc(N)c2cc1OC
CCOc1ccc(C(CC(=O)O)NC(=O)COc2ccccc2)cc1 (configuration not stated)
COCC(=O)N1CCC2(CC1)CCN(C(=O)Nc1ccc(OC)cc1)CC2
CCOC(=O)N1CCN(C(=O)c2ccc3nc(SCc4ccc(F)cc4)n(C)c3c2)CC1
CCOC(=O)N1CCN(C(=O)c2ccc3nc(N4CCC(C)CC4)sc3c2)CC1

activity, negative = inhibition, inactive:
CCc1cc2c(nc1CC)CCN(CC/C(C)=N/O[C@@H](C)c1cn([C@H](CO)Cc3ccccc3)nn1)C2 -13.3% [at 11.4 µM] and 1.01% [at 11.4 µM]
C[C@@]1(C(=O)O)CCC[C@@H]1C(=O)O -9.8% [at 2.29 µM]
C[C@@H](CS(=O)(=O)Cc1ccccc1)C(N)=O -13.3% [at 11.4 µM]
Cn1c(=O)c2c(ncn2CCO)n(C)c1=O -8.78% [at 25.6 µM]
O=C(O)CCNc1ncnc2nc[nH]c12 -6.59% [at 11.4 µM]
CC(C)=CCC/C(C)=C/CO/N=C1/C[C@@H](O)[C@@H](O)[C@@H]2[C@@H]3C(=O)N(C(C)(C)C)C(=O)[C@H]3CC[C@@H]12 -0.662% [at 11.4 µM]
